Laboratory results from paper PMC5540273 (PLoS ONE, 2017).

Columns and labels:
Settings in all cases: concentration: 1 μM, replicates: in singlicate; n = 1
DMPK2 = test system: T1, DMPK2
T1 construct: gene CDC42BPG

DMPK = test system: DMPK
DRAK1 = test system: T2, DRAK1
T2 construct: gene STK17A

DRAK2 = test system: T3, DRAK2
T3 construct: gene STK17B

DYRK1A = test system: DYRK1A
DYRK1B = test system: DYRK1B
DYRK2 = test system: DYRK2
EGFR = test system: EGFR
EIF2AK1 = test system: EIF2AK1
EPHA1 = test system: EPHA1
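Further: KINOMEscan kinase panel screen.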

Row | Structure (SMILES) | %Inh (DMPK2) [%] | %Inh (DMPK) [%] | %Inh (DRAK1) [%] | %Inh (DRAK2) [%] | %Inh (DYRK1A) [%] | %Inh (DYRK1B) [%] | %Inh (DYRK2) [%] | %Inh (EGFR) [%] | %Inh (EIF2AK1) [%] | %Inh (EPHA1) [%]
1 | COC(=O)c1cccc(NC(=O)NC2CCN(c3ccnc(Nc4ccc(F)cc4)n3)C2)c1 (stereo not shown) [GSK1379725] | 0 | 0 | 0 | 0 | 18 | 0 | 0 | 0 | 0 | 8
2 | CC(C)c1cc(-c2ccc3c(N)n[nH]c3c2)nc(N)n1 [GSK2250882] | 0 | 1 | 98.4 | 0 | 28 | 0 | 78 | 17 | 12 | 2
3 | CS(=O)(=O)CCNCc1nc(-c2ccc3ncnc(Nc4ccc5c(cnn5Cc5ccccc5)c4)c3c2)cs1.Cl.Cl [GW569716] | 0 | 0 | 35 | 21 | 36 | 0 | 0 | – | 0 | 14
4 | COc1cccc(C2=C(Nc3cc(Cl)c(O)c(Cl)c3)C(=O)NC2=O)c1 [SB-390767] | 0 | 0 | 2 | 0 | 38 | 0 | 2 | 0 | 0 | 8
5 | Fc1ccc(-c2nc[nH]c2-c2ccncc2)cc1 [SB-217360] | 71 | 0 | 0 | 0 | 6 | 0 | 33 | 31 | 0 | 0
6 | Cn1cncc1-c1cc2c(Nc3ccc(OCc4ccccc4)cc3)ncnc2cn1 [GW281179] | 0 | 0 | 93 | 5 | 19 | 21 | 3 | 100 | 0 | 14
7 | Cc1ccc(NC(=O)c2ccc(Cl)cc2)cc1-c1ccc(C(=O)Nc2ccncc2)cc1 [GSK1398467] | 0 | 0 | 5 | 0 | 4 | 0 | 0 | 33 | 0 | 19
8 | O=C(Nc1n[nH]c2nc(-c3cccs3)c(Br)cc12)C1CC1 [SB-735297] | 0 | 0 | 25 | 0 | 13 | 0 | 26 | 0 | 0 | 21
9 | Cn1cnc2c(N)ncnc21 [SKF-97623] | 0 | 0 | 8 | 0 | 0 | 36 | 0 | 13 | 0 | 0
10 | COc1ccc(Nc2nccc(N3CCC(NC(=O)C(C)c4ccc(Cl)cc4)CC3)n2)cc1 (stereo not shown) [GSK1379812] | 6 | 1 | 0 | 0 | 99.2 | 0 | 19 | 0 | 0 | 0
11 | O=c1cc(N2CCOCC2)nc2n(Cc3ccccc3F)ccn12 [GSK2297428] | 0 | 0 | 0 | 0 | 6 | 0 | 9 | 18 | 0 | 3
